The campaign covered roughly 7,400 compounds. About 4,100 (55%) were called active. The set was probably picked from earlier hits. Only a sample is shown. Unmarked numbers belong to inactive results.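 How the source made its calls: active means inhibition of yeast growth at or above a set limit in either of two repeat tests at 20 µM; inactive means the rest.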

The assay can be described thus: tim10-1 ts yeast growth inhibition, retested – single concentration, luminescence, S. cerevisiae, confirmation (AID 463213).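 Further: tim10-1 mutant grown at permissive 25 °C to find synthetic lethal compounds; 0% = DMSO yeast wells and 100% = medium wells without yeast.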 Conditions: S. cerevisiae tim10-1 ts strain growth, BacTiter-Glo, 24 h; at 20 µM; stronger effect = higher value.
As usually defined, the inhibition is the change of the read-out against control, counted positive when it falls. Take `O=[N+]([O-])c1ccc(C=Nc2ccc(Cl)cc2Cl)s1`: the inhibition is 69.8% (active).
Take `O=C1C=CC(=O)N1c1ccc(N2CCCCC2)cc1`: the inhibition is 92.6% (active).
`COC(C/C=C/C(=O)[C@@H](C)OCc1ccccc1)OC`: the inhibition was 43.7% (active).
As to `Fc1cccc(Cl)c1CSc1ccc(-c2ccco2)nn1`, the inhibition is 39.5% (active).
Under `CC(C)c1cc(C(N)=O)c(NC(=O)c2cccc(COc3ccc(Br)cc3)c2)s1` stands 26.9%.
The result for `CNC(C)C#Cc1ccc2sc3cc(OC)c(OC)cc3c(=O)c2c1` (stereo unspecified) reads 31.8% (active); that for `ONC(=Nc1ccc(Cl)cc1)c1ccccc1Cl`, 31.5% (active).
Under `CCOC(=O)c1ccc(N2C(=O)CC(N3CCC(C(=O)OCC)CC3)C2=O)cc1` (stereo unspecified) stands 47.8% (active).
Regarding `CCOC(=O)c1c(-c2ccccc2)oc2cc(Br)c(O)cc12`, the inhibition was 39.4% (active).
The result for `CC1(C)CCSC(/C=C/c2ccccc2)=N1` reads 49.4% (active).
The result for `c1ccc(-c2cn3c(n2)CCc2ccc4cccnc4c2-3)cc1` reads 30.3% (active); that for `C=CCCC(=O)Nc1nc(C)c(-c2csc(Nc3ccc(Cl)cc3)n2)s1`, 19.9%.
Under `COC(=O)c1cc(S(=O)(=O)N2CCN(c3cc(C)ccc3C)CC2)c[nH]1` stands 17.7%; under `Cc1ccoc1C(=O)Nc1cccc(Oc2ccccc2)c1`, 43.2% (active); under `O=C1Oc2ccccc2C(=O)/C1=C/c1ccccc1O`, 55.9% (active).
In the case of `CC(C)Cn1c(N)c(C(=O)NCc2cccs2)c2nc3ccccc3nc21`, the inhibition is 22.4%.
Under `Cc1nc(-c2ccc(Cl)cc2)sc1C(=O)CBr` stands 55.2% (active); under `Cc1cccc(NC(=S)NCc2ccc3[nH]c4c(c3c2)CCCC4)c1`, 35.3% (active).
The result for `c1c2c(cc3sc(N4CCCCC4)nc13)OCCO2` reads 27.8%.
In the case of `CC(=NCc1ccco1)c1c(C(F)(F)F)[nH]n(-c2nc3ccccc3s2)c1=O`, the inhibition is 63.5% (active).
The result for `Cn1c(C(=O)OC(C(=O)NC2CCCCC2)c2ccccn2)cc2sccc21` (stereo unspecified) reads 17.9%.
Under `O=C(CN1CCN(c2ccc(F)cc2)CC1)Nc1cccc(C(F)(F)F)c1` stands 23.8%; under `Cc1ccc(/C(N)=N/OC(=O)COc2ccc(Cl)c(C)c2)cc1`, 29.1%.
The result for `CCSC1=C(C#N)C(=O)n2c1cc1c2CCCC1` reads 52.3% (active).
As to `COc1ccccc1NC(=O)C1=C(C)Nc2nnnn2C1c1cccc(Br)c1` (stereo unspecified), the inhibition is 28.7%.
Under `O=C(Nc1ccc(Br)cn1)c1ccc([N+](=O)[O-])o1` stands 59.5% (active); under `Clc1ccc(Nc2nc(-c3cccs3)cs2)nc1`, 15%; under `CSc1ccc(S(=O)(=O)NCc2ccc(Cl)cc2)cc1`, 30.4% (active).
Turning to `COc1cccc(C(=O)Nc2cc3c(cc2Br)OCCCO3)c1`, the inhibition is 9.95%.
Under `COc1ccc(CNC(=O)/C(C#N)=C/c2cccc(OC)c2OC)cc1` stands 78.2% (active).
Under `CCc1ccc2oc(-c3ccc(N)cc3)nc2c1` stands 41.8% (active); under `C/C(=N\NC(=S)NCc1ccccc1)C1CCCCC1`, 26.9%; under `O=C1c2ccccc2S(=O)(=O)N1CC(O)Cn1c2ccccc2c2ccccc21` (stereo unspecified), 51.1% (active).
The result for `O=C1c2ccccc2C(=O)c2c1cccc2N1CCN(Cc2ccccc2)CC1` reads 32% (active).
Consider `CCc1nc2ccc(C(=O)N3CCN(c4cccc(Cl)c4)CC3)cc2nc1CC`, for which the inhibition is 24.6%.
Under `Cc1cccc(NC(=O)c2ccc([N+](=O)[O-])o2)c1` stands 50.1% (active).
The result for `O=C(COc1ccccc1Cl)N1N=C(c2cccs2)CC1c1ccco1` (stereo unspecified) reads 27.8%; that for `CCCCNC(=S)N/N=C1\CCCCc2ccccc21`, 22.1%; that for `Cc1[nH]c(=O)c(C(=O)/C=C/c2ccccc2)c2c1CCCC2`, 50.3% (active).
For `O=[N+]([O-])c1ccc(N2CCN(c3ccc(O)cc3)CC2)c(Cl)c1`, the inhibition is 30.2%.
As for `O=[N+]([O-])c1ccc2c(c1)Nc1nc3ccccc3nc1N2`, the inhibition is 70.2% (active).

Values taken from PubChem BioAssay AID463213 (Sanford-Burnham Center for Chemical Genomics, 2010).
